Values joined by “and” are separate entries in the source; they are usually repeats but may differ in a detail not shown here. Equal values may be shown once. Screen size: about 390,000 compounds; about 1,400 (0.36%) were called active. Not shown: some 2% with an inconclusive outcome. Calls follow the shape of the dose curve; as a rule, active = well fitted inhibition curve with a large enough effect; inconclusive = small, poorly fitted or top-dose-only effect; inactive = no such curve, though single readings can be large or run the other way. Many of the other results were omitted from the sample, so actives are more common in it than they were. Some structures have more than one record in an assay (separate samples or runs), and their calls can disagree.
target: Flap endonuclease 1 (Homo sapiens) (UniProt P39748); assay: qHTS Assay for the Inhibitors of Human Flap endonuclease 1 (FEN1).; also: nearly all actives have a fitted effect of over 65% in size; conditions: Recombinant FEN1 flap cleavage, fluorescence, 15 min; series mostly up to 114 µM; activity change, negative = inhibition: at the top concentration
Sequence (P39748 whole entry, looked up, the tested form may be a part): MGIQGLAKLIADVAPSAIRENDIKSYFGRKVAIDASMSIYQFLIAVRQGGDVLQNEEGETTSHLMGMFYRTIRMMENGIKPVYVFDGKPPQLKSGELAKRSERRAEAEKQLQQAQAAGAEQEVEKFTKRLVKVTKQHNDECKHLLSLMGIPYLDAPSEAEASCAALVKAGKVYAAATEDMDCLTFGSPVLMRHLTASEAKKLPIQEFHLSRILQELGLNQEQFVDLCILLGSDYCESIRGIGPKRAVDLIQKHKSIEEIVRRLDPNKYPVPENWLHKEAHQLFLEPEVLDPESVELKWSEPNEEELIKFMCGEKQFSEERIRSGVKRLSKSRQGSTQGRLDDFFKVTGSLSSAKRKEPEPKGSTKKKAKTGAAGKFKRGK
Excerpt: The major human flap endonuclease FEN1 is an efficient structure-specific enzyme that recognizes and cleaves a 5'-unannealed DNA flap. It belongs to the RAD2 family nucleases, which are involved in DNA metabolism and are highly conserved in prokaryotes and eukaryotes. FEN1 is a key enzyme in DNA replication, repair and maintenance of genomic stability. 5'-flap removal by FEN1 is critical for Okazaki fragment processing during lagging strand DNA synthesis, long-patch base excision repair (LP BER), and regulating or facilitating recombination events. […] Deletion of the yeast FEN1 gene, i.e. rad27, results in an increased frequency of short DNA (3-32 bp) repeats, micro- and mini-satellite formation, trinucleotide repeat expansion, spontaneous recombination events, and a severe growth defect in association with cell cycle arrest in late S/G2 phase. […] Cells from fen1-/- blastocysts show increased apoptotic cell death after ionizing radiation treatment, and chicken cells lacking the fen1 gene are hypersensitive to DNA alkylating agents, e.g. methylmethane sulfonate (MMS) and N-methyl-N'-nitro-N-nitrosoguanidine (MNNG), as well as hydrogen peroxide.
NIH Chemical Genomics Center [NCGC]
NIH Molecular Libraries Probe Centers Network [MLPCN]
Assay Submitter (PI): David Wilson, National Institute of Aging
Three uL of reagents (buffer in column 3 and 4 as negative control and 10 nM FEN1 in columns 1, 2, and 5-48) were dispensed into 1,536-well black solid-bottomed plate. Compounds (23 nL) were transferred via Kalypsys pin tool equipped with 1536-pin array (10 nL slotted pins, V&P Scientific, San Diego, CA). The plates were then incubated for 15 min at room temperature, and 1 uL substrate (50 nM final concentration) were added to start the reaction read twice at 0 min read and 15 min on ViewLux reader. Throughout the screen, reagent bottle and all liquid lines were chilled and made light-tight to minimize reagent degradation. All screening operations were performed on a fully integrated robotic system (Kalypsys, San Diego, CA) containing one RX-130 and two RX-90 anthropomorphic robotic arms (Staubli, Duncan, SC). Library plates were screened starting from the lowest and proceeding to the highest concentration, and a "double-dipping" step of the highest concentration was required to access higher concentrations of compounds. Vehicle-only plates, with DMSO being pin-transferred to the entire column 5-48 compound area, were inserted uniformly at the beginning and the end of each library in order to monitor for and record any shifts in the background, which can be affected by reagent dispensers or loss in enzyme activity overtime. Screening data was corrected, normalized, and concentration-effect relationships were derived by using publicly-available curve fitting algorithms developed in-house (http://ncgc.nih.gov/pub/openhts). A four parameter Hill equation was fitted to the concentration-response data by minimizing the residual error between the modeled and observed responses.
% is scaled to controls: 0 for no effect and ±100 for the full control effect; potency is read from the fitted curve at half-maximal effect.

Structure (SMILES) | activity change, negative = inhibition | Potency
Cc1ccc(S(=O)(=O)c2c(Nc3cccc(Cl)c3)sc(C(=O)c3ccc4c(c3)OCO4)c2N)cc1 | -1.24% (inactive) | –
CN(C)CCCn1c(-c2ccc(Cl)cc2)csc1=Nc1ccccc1 | -14.2% (inactive) | –
COc1ccccc1CNC(=O)C(=O)NCC(c1ccco1)S(=O)(=O)c1ccc(F)cc1 (stereo unspecified) | 11.7% (inactive) | –
CCCC(=O)N1CCN(c2nc3c(OC)ccc(C)c3s2)CC1 | -8.18% (inactive) | –
O=C(NCc1ccccc1)c1cc(-c2cccc(Cl)c2)on1 | 4.6% (inactive) | –
Cc1nc([N+](=O)[O-])cn1CC(=O)Nc1ccc2c(c1)OCO2 | -12.8% (inactive) | –
COc1cc(OC)c(OC)cc1/C=C1\C=Cc2ccccc21 | -23.5% (inactive) | –
CCc1nnc(NC(=O)c2cc(S(=O)(=O)N3CCCCC3)ccc2C)s1 | -10.7% (inactive) | –
S=c1[nH]nc(-c2cc(-c3ccsc3)n[nH]2)n1-c1ccccc1 | -2.28% (inactive) | –
CN(C(=O)CSc1nc2ccc(NC(=O)COc3ccccc3)cc2s1)c1ccccc1 | 3.32% (inactive) | –
Cc1ccc(-c2nnc3ccc(SCC(N)=O)nn23)cc1 | -1.5% (inactive) | –
O=C1COc2ccc(-c3csc(-c4ccc(Cl)cc4)n3)cc2N1 | 1.81% (inactive) | –
O=C(c1ccc2c(=O)n(Cc3ccco3)c(=S)[nH]c2c1)N1CCCC1 | 5.1% (inactive) | –
CCOc1n[nH]c(-c2ccccc2)n1 | -2.51% (inactive) | –
CCN(CC)c1ccc(/C=C/c2c(C)cnc3ccc(C)cc23)cc1 | -7.36% (inactive) | –
O=C(C1COc2ccccc2O1)N(Cc1cccnc1)c1nc2c(F)cc(F)cc2s1 (stereo unspecified) | -15% (inactive) | –
COc1ccc(OC)c(NC(=O)C2CCCN(S(=O)(=O)c3ccc4c(c3)CCCC(=O)N4)C2)c1 (stereo unspecified) | 13.2% (inactive) | –
NC(=O)Nc1ccc(/C=C/c2ccnc3ccccc23)cc1 | 2.76% (inactive) | –
O=C(NNc1c2ccccc2nc2ccccc12)c1cc2ccccc2cc1O | – | 50.1 µM (active)
COc1ccc(CCNC(=O)C(=O)NCC(c2ccco2)S(=O)(=O)c2cccs2)cc1OC (stereo unspecified) | -4.25% (inactive) | –
CN(C)C1=C2C=CC=CC2/C(=C2/C=Cc3ccccc32)C=C1 (stereo unspecified) | 16.4% (inactive) | –
Cc1[nH]c2ccccc2c1C(=O)C(=O)N(C)c1ccccc1 | -1.9% (inactive) | –
CCOc1cc(C(=O)O)ccc1OCCOc1ccccc1 | 4.15% (inactive) | –
CN(C)c1ccc(/C=c2\[nH]c(=O)/c(=C/c3ccc(N(C)C)cc3)[nH]c2=O)cc1 | -0.26% (inactive) | –
CC1(C)C=Cc2c(ccc(C(=O)/C=C/c3ccccc3)c2O)O1 | -7.78% (inactive) | –
Cc1nc(N=C(N)N)nc2c(C)cccc12 | – | 35.5 µM (active)

Structure (SMILES) | activity change, negative = inhibition | Potency
Cc1ccc(C)c(N2CCN(CCCNC(=O)Nc3ccc(Cl)cc3)CC2)c1 | -5.33% (inactive) | –
Cc1cccc(OP(=O)(Nc2c(C)n(C)n(-c3ccccc3)c2=O)Oc2cccc(C)c2)c1 | 4.61% (inactive) | –
CCC(C)N(c1ccc(/C=C/c2ccnc3ccccc23)cc1)C(C)CC (stereo unspecified) | -22.3% (inactive) | –
COc1ccc(Cc2nnc(NC(=O)Cc3cccs3)s2)cc1 | – | 56.2 µM (active)
C[N+](C)(CCCCCC[N+](C)(C)CCCN1C(=O)c2cccc3cccc(c23)C1=O)CCCN1C(=O)c2cccc3cccc(c23)C1=O | – | 2.51 µM (active)
N#CCC(=O)N/N=C/c1cn(Cc2ccc3ccccc3c2)c2ccccc12 | 3.82% (inactive) | –
O=C1c2ccccc2C(=O)N1c1ccc(S(=O)(=O)N2CCOCC2)c2ccccc12 | -19.7% (inactive) | –
Cc1cc(-c2n[nH]c(=S)n2/N=C/C(Br)=C/c2ccccc2)n[nH]1 | -9.91% (inactive) | –
CN(C)c1ccc(/C=C/c2sc3ccccc3[n+]2CCCCBr)cc1 | – | 50.1 µM (active)
CN(C(=O)CCN1C(=O)/C(=C/c2ccccc2F)SC1=S)C1CCS(=O)(=O)C1 (stereo unspecified) | -11.1% (inactive) | –
Cc1cccc(C2CC(=O)Oc3c2c(=O)n(C)c2ccccc32)c1 (stereo unspecified) | 2.21% (inactive) | –
CCOC(=O)c1c(Cc2ccc(Cl)cc2)c[nH]c1C | – | 89.1 µM (active)
COCCNC(=O)Nc1ccc2nc(-c3ccco3)c(-c3ccco3)nc2c1 | – | 11.2 µM (active)
O=C(O)c1cccc(N=NN2CCCCCC2)c1 | -1.46% (inactive) | –
CC(C)(C)c1ccc(C(=O)C[n+]2cccc3cc(Cl)ccc32)cc1 | -3.13% (inactive) | –
Cc1cccc(NC(=O)COC(=O)c2ccccc2OCc2cccc(Br)c2)c1 | -18% (inactive) | –
CC(C)(C)c1ccc(C(=O)C[N+]2(C)CCCc3ccccc32)cc1 (stereo unspecified) | -18.8% (inactive) | –
O=C(O)C1=C/C(=C/C=[N+]2c3cc(O)c(O[C@H]4OC(CO)[C@@H](O)[C@@H](O)[C@@H]4O)cc3C[C@@H]2C(=O)[O-])C[C@H](C(=O)O)N1 (stereo partly specified) | -16.4% (inactive) | –
N#CC1=C(N)Oc2cc(O)ccc2C1C1CCCCC1 (stereo unspecified) | 0.703% (inactive) | –
CCN(CC)c1nc(C#N)nc(OC)n1 | 11.1% (inactive) | –
CC(=O)Nc1ccc2nc(SCCOc3cc(C)cc(C)c3)sc2c1 | 11.5% (inactive) | –
Cc1ccc(-c2nnc(Nc3ccc(C(=O)N(C)C)cc3)c3ccccc23)cc1S(N)(=O)=O | -12.6% (inactive) | –
CCCCNC(=O)Cn1c(SCc2cccc(Cl)c2)nc2ccncc21 | -5.18% (inactive) | –
CC(C)(C)n1ncc2c(=O)n(Cc3ccc(Cl)cc3)cnc21 | – | inactive and 39.8 µM (active)
CSc1nnc(SCc2nc3sc(C(=O)O)c(C)c3c(=O)[nH]2)s1 | – | 20 µM (active)
